“And” between values parts separate entries of the source, which are not always exact repeats. Identical values can stand only once. Results filed as inconclusive are left out. A structure can be active in one record and inactive in another. The source made the active and inactive calls. Unless noted, calls follow the shape of the dose curve; as a rule, active = well fitted curve in the direction sought with a large enough effect in the repeat runs; inconclusive = weak or mixed curves; inactive = no such curve, though single readings can be large; an effect the other way counts as inactive or inconclusive.
Tests used:
[1] = qHTS assay to identify small molecule agonists of the peroxisome proliferator-activated receptor delta (PPARd) signaling pathway - cell viability counter screen (AID 743211); also: nearly all actives have a fitted effect of over 55% in size; also: potency is read from the fitted curve at half-maximal effect
Procedure, shortened: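 Multiplexed format: after the 2 h room-temperature LiveBLAzer B/G FRET step, CellTiter-Glo was added to the same wells. Luminescence after 30 min gave cell viability; compound exposure was 17 h at 37C.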

[2] = target: Peroxisome proliferator-activated receptor delta (Homo sapiens) (UniProt Q03181); test: qHTS assay to identify small molecule agonists of the peroxisome proliferator-activated receptor delta (PPARd) signaling pathway (AID 743212; calls by dose curve)
Procedure, shortened: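 HEK293H PPARd-bla cells; 5 h preincubation 37 C/5% CO2; compound (DMSO) 37 C; LiveBLAzer B/G FRET substrate 2 h RT; fluorescence intensity.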

[3] = qHTS assay to identify small molecule antagonists of the peroxisome proliferator-activated receptor delta (PPARd) signaling pathway - cell viability counter screen (AID 743213); also: nearly all actives have a fitted effect of over 50% in size; also: potency is read from the fitted curve at half-maximal effect
Procedure, shortened: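 Same-well viability: cells pre-incubated 5 h, dosed with compound plus 300 nM L165041, kept 17 h at 37 C, FRET substrate 2 h RT, then CellTiter-Glo 30 min RT and luminescence.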

[4] = target: Peroxisome proliferator-activated receptor delta (Homo sapiens) (UniProt Q03181); test: qHTS assay to identify small molecule antagonists of the peroxisome proliferator-activated receptor delta (PPARd) signaling pathway (AID 743215; active = well fitted inhibition curve with a large enough effect in the signal ratio in the repeat runs, not every such curve was filed as active; the % refers to the signal ratio;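 also: cells stimulated with agonist L165041 at 300 nM final during compound exposure; series mostly up to about 62 µM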)
Procedure, shortened: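 HEK293H UAS-bla, PPARd; agonist L165041 300 nM final with cpd in DMSO; 37 C 17 h; FRET substrate, RT 2 h; fluorescence intensity.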

[5] = qHTS assay to identify small molecule agonists of the farnesoid-X-receptor (FXR) signaling pathway - cell viability counter screen (AID 743218); also: nearly all actives have a fitted effect of over 45% in size; also: potency is read from the fitted curve at half-maximal effect
Procedure, shortened: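 Parallel cytotoxicity test: compound-treated (16 h, 37 C) HEK 293T FXR-bla reporter cells were lysed with CellTiter-Glo and luminescence recorded.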

[6] = qHTS assay to identify small molecule antagonists of the farnesoid-X-receptor (FXR) signaling pathway - cell viability counter screen (AID 743221; active = well fitted cell-killing curve with a large enough effect in the repeat runs, not every such curve was filed as active; also: nearly all actives have a fitted effect of over 50% in size)
Procedure, shortened: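 CellTiter-Glo, 30 min RT, luminescence; same wells as the LiveBLAzer FRET read. Cells: FXR-UAS-bla HEK 293T. Treatment: compound with chenodeoxycholic acid 50 uM final, 16 h at 37 C.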

[7] = qHTS assay to identify small molecule agonists of the vitamin D receptor (VDR) signaling pathway - cell viability counter screen (AID 743224); also: series mostly up to about 63 µM; nearly all actives have a fitted effect of over 50% in size
Procedure, shortened: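 Plated VDR-bla cells (4 h, 37C) received compound, incubated 16 h, then LiveBLAzer substrate 2 h RT; CellTiter-Glo added afterwards, luminescence read at 30 min.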

[8] = qHTS assay to identify small molecule antagonists of the vitamin D receptor (VDR) signaling pathway - cell viability counter screen (AID 743225); also: nearly all actives have a fitted effect of over 50% in size
Procedure, shortened: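 Cytotoxicity toward the VDR-bla HEK 293T line was scored by ATP-based CellTiter-Glo luminescence, read in the wells already used for the beta-lactamase readout after 16 h compound treatment under 3 nM 1-alpha,25-dihydroxyvitamin D3 stimulation.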

[9] = qHTS assay to identify small molecule agonists of the NFkB signaling pathway - cell viability counter screen (AID 1159515; calls by dose curve; also: nearly all actives have a fitted effect of over 55% in size; also: potency is read from the fitted curve at half-maximal effect)
Procedure, shortened: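 Using the same wells as the NFkB reporter read, ME-180 NFkB-bla cells given compounds for 5 hr were assessed for viability via CellTiter-Glo, with luminescence taken after a 30 min room-temperature incubation.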

[10] = qHTS assay to identify small molecule agonists of the endoplasmic reticulum stress response signaling pathway (AID 1159516; active = well fitted activation curve with a large enough effect in the signal ratio in the repeat runs, not every such curve was filed as active; the % refers to the signal ratio)
Procedure, shortened: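 An ESRE-bla HeLa cell assay: compounds were pin-transferred from DMSO onto overnight-plated cells and left 5 hr at 37 C. Substrate was then loaded for 2 hr at room temperature before reading fluorescence at 460 nm and 530 nm.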

[11] = qHTS assay to identify small molecule agonists of the endoplasmic reticulum stress response signaling pathway - cell viability counter screen (AID 1159517; calls by dose curve)
Procedure, shortened: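 HeLa cells carrying an ESRE-driven beta-lactamase reporter receive compound for 5 hr at 37 C. Cell viability is then gauged with CellTiter-Glo by luminescence, 30 min at room temperature.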

[12] = qHTS assay to identify small molecule antagonists of the retinoid-related orphan receptor gamma (ROR-gamma) signaling pathway - cell viability counter screen (AID 1159520); also: nearly all actives have a fitted effect of over 50% in size
Procedure, shortened: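 Cytotoxicity was read from cellular ATP (CellTiter-Glo luminescence) after 16 hr at 37 C with 1 uM doxycycline induction. The inducer was added 2 hr after compound transfer to Tet-on ROR gamma CHO cells.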

[13] = target: Nuclear receptor ROR-gamma (Homo sapiens) (UniProt P51449); test: qHTS assay to identify small molecule antagonists of the retinoid-related orphan receptor gamma (ROR-gamma) signaling pathway (AID 1159521; also: nearly all actives have a fitted effect of over 50% in size; also: potency is read from the fitted curve at half-maximal effect)
Procedure, shortened: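 Readout: ONE-Glo luciferase luminescence, 30 min at room temperature. System: Tet-on RORγ CHO, RORE-LUC. Sequence: compound 2 h, doxycycline 1 uM final, 16 h at 37 C.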

[14] = qHTS assay to identify small molecule agonists of the AP-1 signaling pathway - cell viability counter screen (AID 1159525; calls by dose curve; also: nearly all actives have a fitted effect of over 55% in size)
Procedure, shortened: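 Luminescent ATP readout (Cell Titer Glo, 30 min RT), normalised to DMSO and tetra n-octyl ammonium bromide controls. Cells were ME-180 AP-1-bla in 0.5% dialyzed FBS Opti-MEM, with a 5 h, 37 °C compound exposure.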

[15] = qHTS assay to identify small molecule agonists of the AP-1 signaling pathway (AID 1159526; calls by dose curve)
[16] = target: Retinoic acid receptor RXR-alpha (Homo sapiens) (UniProt P19793); test: qHTS assay to identify small molecule agonists of the RXR signaling pathway (AID 1159527; calls by dose curve; also: nearly all actives have a fitted effect of over 35% in size; also: potency is read from the fitted curve at half-maximal effect)
Procedure, shortened: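 Reporter activation is measured as beta-lactamase activity via FRET substrate cleavage (emission 460/530 nm) in HEK 293T cells expressing an RXR-alpha-driven bla construct, following 16 hr compound exposure at 37 C.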

[17] = target: Bile acid receptor (Homo sapiens) (UniProt Q96RI1); test: qHTS assay to identify small molecule antagonists of the farnesoid-X-receptor (FXR) signaling pathway (AID 743217; active = well fitted inhibition curve with a large enough effect in the signal ratio in the repeat runs, not every such curve was filed as active; the % refers to the signal ratio)
Procedure, shortened: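 GeneBLAzer FXR-UAS-bla HEK 293T, CDCA-stimulated (50 uM final). Compound treatment 16 h, 37 °C. Detection: beta-lactamase cleavage of B/G FRET substrate, fluorescence.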

[18] = target: Bile acid receptor (Homo sapiens) (UniProt Q96RI1); test: qHTS assay to identify small molecule agonists of the farnesoid-X-receptor (FXR) signaling pathway (AID 743220; active = well fitted activation curve with a large enough effect in the signal ratio in the repeat runs, not every such curve was filed as active; the % refers to the signal ratio)
Procedure, shortened: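 Beta-lactamase reporter under UAS control in GeneBLAzer FXR HEK 293T cells (5000/well) measured with LiveBLAzer FRET substrate after 2 h at room temperature. Compound exposure lasted 16 h at 37C.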

[19] = target: Vitamin D3 receptor (Homo sapiens) (UniProt P11473); test: qHTS assay to identify small molecule agonists of the vitamin D receptor (VDR) signaling pathway (AID 743222; calls by dose curve)
Procedure, shortened: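 In VDR-bla cells, compound-induced beta-lactamase expression is quantified by FRET substrate fluorescence. Treatment lasts 16 h at 37C; substrate develops 2 h at room temperature.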

[20] = target: Vitamin D3 receptor (Homo sapiens) (UniProt P11473); test: qHTS assay to identify small molecule antagonists of the vitamin D receptor (VDR) signaling pathway (AID 743223; active = well fitted inhibition curve with a large enough effect in the signal ratio in the repeat runs, not every such curve was filed as active; the % refers to the signal ratio)
Procedure, shortened: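 After VDR-bla cells are plated and left 4 h at 37C, DMSO-dissolved compounds and 3 nM (final) calcitriol agonist are added. Incubation continues 16 h at 37C; FRET beta-lactamase substrate then develops 2 h at room temperature.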

Measured: Potency

Sequence of Vitamin D3 receptor (Homo sapiens) (P11473 whole entry, looked up): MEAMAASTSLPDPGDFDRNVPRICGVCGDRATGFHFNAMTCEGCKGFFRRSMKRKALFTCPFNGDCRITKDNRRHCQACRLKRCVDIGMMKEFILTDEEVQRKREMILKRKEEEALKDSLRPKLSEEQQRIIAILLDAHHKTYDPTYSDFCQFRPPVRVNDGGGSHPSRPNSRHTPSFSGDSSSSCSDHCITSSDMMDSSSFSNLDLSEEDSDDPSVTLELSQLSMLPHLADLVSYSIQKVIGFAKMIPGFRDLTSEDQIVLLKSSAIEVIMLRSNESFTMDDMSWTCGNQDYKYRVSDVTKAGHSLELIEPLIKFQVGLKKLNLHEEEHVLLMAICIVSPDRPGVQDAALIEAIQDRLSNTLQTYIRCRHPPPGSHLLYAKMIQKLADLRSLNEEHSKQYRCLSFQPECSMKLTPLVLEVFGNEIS
Sequence of Retinoic acid receptor RXR-alpha (Homo sapiens) (P19793 whole entry, looked up): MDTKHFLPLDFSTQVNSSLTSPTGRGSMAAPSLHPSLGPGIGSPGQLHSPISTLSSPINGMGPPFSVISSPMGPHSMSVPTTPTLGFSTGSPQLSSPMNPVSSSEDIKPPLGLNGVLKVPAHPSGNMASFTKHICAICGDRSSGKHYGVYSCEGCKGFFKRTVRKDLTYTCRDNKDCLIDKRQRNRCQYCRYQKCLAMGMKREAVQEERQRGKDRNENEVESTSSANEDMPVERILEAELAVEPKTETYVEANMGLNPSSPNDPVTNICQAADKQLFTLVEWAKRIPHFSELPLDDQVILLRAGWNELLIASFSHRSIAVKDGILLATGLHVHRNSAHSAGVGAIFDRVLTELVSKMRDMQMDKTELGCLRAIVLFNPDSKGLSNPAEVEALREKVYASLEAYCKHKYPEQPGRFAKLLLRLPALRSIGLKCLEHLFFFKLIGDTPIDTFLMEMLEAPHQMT
Sequence of Bile acid receptor (Homo sapiens) (Q96RI1 whole entry, looked up): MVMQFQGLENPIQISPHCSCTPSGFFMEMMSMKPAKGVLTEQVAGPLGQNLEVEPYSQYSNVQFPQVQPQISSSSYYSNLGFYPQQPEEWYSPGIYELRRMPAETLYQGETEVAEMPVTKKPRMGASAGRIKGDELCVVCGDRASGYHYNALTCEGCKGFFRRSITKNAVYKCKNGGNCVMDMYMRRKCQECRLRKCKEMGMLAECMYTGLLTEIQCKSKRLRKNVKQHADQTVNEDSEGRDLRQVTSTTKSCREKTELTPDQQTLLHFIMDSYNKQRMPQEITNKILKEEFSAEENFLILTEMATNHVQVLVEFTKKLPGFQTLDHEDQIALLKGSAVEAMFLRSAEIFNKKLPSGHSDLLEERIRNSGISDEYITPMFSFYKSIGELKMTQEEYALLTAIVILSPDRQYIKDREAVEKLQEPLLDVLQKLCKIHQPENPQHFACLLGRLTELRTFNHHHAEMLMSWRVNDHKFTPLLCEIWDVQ
Sequence of Peroxisome proliferator-activated receptor delta (Homo sapiens) (Q03181 whole entry, looked up): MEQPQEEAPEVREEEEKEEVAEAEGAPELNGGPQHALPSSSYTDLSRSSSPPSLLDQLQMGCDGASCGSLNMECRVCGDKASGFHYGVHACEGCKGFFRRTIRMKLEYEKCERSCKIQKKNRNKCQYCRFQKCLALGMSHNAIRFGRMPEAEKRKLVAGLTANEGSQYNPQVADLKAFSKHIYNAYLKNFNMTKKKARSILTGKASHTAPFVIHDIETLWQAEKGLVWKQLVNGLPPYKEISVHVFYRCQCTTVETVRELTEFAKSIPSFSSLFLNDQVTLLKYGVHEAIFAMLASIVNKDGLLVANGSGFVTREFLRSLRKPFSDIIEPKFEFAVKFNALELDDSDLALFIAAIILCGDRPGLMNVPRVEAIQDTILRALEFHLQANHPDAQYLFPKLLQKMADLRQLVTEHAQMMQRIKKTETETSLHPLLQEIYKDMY

CCn1cc(C(=O)O)c(=O)c2cc(F)c(N3CCNC(C)C3)c(F)c21 (stereo not drawn)
not listed: [17] | [18] | [19] | [20]
inactive: all other assays above

Cc1cccc(O)c1C
not listed: [8] | [20]
inactive: all other assays above

COc1ccc(COC(C)=O)cc1
not listed: [20]
inactive: all other assays above

OCC(CO)N[C@H]1C[C@](O)(CO)[C@@H](O)[C@H](O)[C@H]1O
not listed: [5] | [8] | [20]
inactive: all other assays above

CCC[C@H](N[C@@H](C)C(=O)N1[C@H](C(=O)O)C[C@@H]2CCCC[C@@H]21)C(=O)OCC
not listed: [4] | [19] | [20]
inactive: all other assays above

CC(C)(O)CCC(C)(C)O
not listed: [8] | [17] | [18] | [20]
inactive: all other assays above

N[C@@H]1CONC1=O
not listed: [1] | [2] | [4] | [20]
inactive: all other assays above

O=C1Nc2ccccc2C1(c1ccc(O)cc1)c1ccc(O)cc1
active: [9] 0.174 µM
not listed: [14] | [15] | [17] | [18] | [20]
inactive: all other assays above

COc1ccc(Cc2cnc(N)nc2N)cc1OC
not listed: [3] | [13] | [20]
inactive: all other assays above

c1ccc2c(c1)CCCC2C1=NCCN1 (stereo not drawn)
not listed: [8] | [13] | [20]
inactive: all other assays above

CCc1cc(C(C)(C)C)c(O)c(C(C)(C)C)c1
not listed: [16]
inactive: all other assays above

CC(N)=O
not listed: [1] | [2] | [4] | [17] | [18] | [19] | [20]
inactive: all other assays above

CCCNC(C)C(=O)Nc1ccccc1C (stereo not drawn)
not listed: [5] | [13] | [17] | [18] | [20]
inactive: all other assays above

CC(=O)O[C@]1(C(C)=O)CC[C@H]2[C@@H]3C[C@H](C)C4=CC(=O)CC[C@]4(C)[C@H]3CC[C@@]21C
active: [13] 26.6 µM
not listed: [15] | [16] | [19]
inactive: all other assays above

COC(=O)[C@H]1[C@H]2C[C@@H]3c4[nH]c5cc(OC)ccc5c4CCN3C[C@H]2C[C@@H](OC(=O)c2cc(OC)c(OC)c(OC)c2)[C@@H]1OC
active: [1] 17.9 µM | [3] 17.9 µM | [5] 22.5 µM
inactive: [4] | [6] | [7] | [9] | [10] | [11] | [12] | [14] | [15]

CC(=O)OCCOCCOCCOC(C)=O
inactive and 12.3 µM (active): [16]
not listed: [13]
inactive: all other assays above

Source: PubChem BioAssay (Tox21)
